Measurements published in PubChem BioAssay AID1159580 (chemical genetic matrix, 2015).
Several values for one entry are separate records, joined by “and”; a condition that tells them apart may be missing. Equal entries are not always repeated. The whole screen tested about 5,500 compounds, of which about 2,000 (36%) were called active. Not shown: some 18% with an inconclusive outcome. Rule as the data show it: active = normalized growth mostly below about 0.91 (no sharp cut-off); inconclusive = no clear call, values can overlap the other calls; inactive = mostly above about 0.92. The list shows a part of the results.

Assay: chemical genetic growth profiling, strain panel (AID 1159580);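 also: tested at 20 µM; growth read once vehicle control cultures reached saturation at 30 °C; 1 = growth at the plate median or of vehicle wells; lower values mean less growth of the strain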
Settings: S. cerevisiae deletion strains, growth OD

Measured: normalized growth

O=c1n(CCCN2CCN(c3cccc(Cl)c3)CC2)nc2ccccn12
inactive: locus YAL013W, strain DEP1, active compounds read low 0.995 | locus YAL021C, strain ccr4, active compounds read low 0.939 | locus YAL026C, strain drs2, active compounds read low 0.987 | locus YAL030W, strain snc1, active compounds read low 0.988 | locus YAL040C, strain CLN3, active compounds read low 0.987 | locus YBL061C, strain skt5, active compounds read low 0.983 | locus YBR009C, strain hhf1, active compounds read low 0.983 | locus YBR021W, strain FUR4, active compounds read low 0.998 | locus YBR023C, strain chs3, active compounds read low 0.981 | locus YBR171W, strain sec66, active compounds read low 0.979 | locus YBR229C, strain ROT2, active compounds read low 0.951 | locus YBR231C, strain swc5, active compounds read low 0.981 | locus YBR279W, strain paf1, active compounds read low 0.985 | locus YCL011C, strain gbp2, active compounds read low 0.976 | locus YCL016C, strain dcc1, active compounds read low 0.982 | locus YCL029C, strain bik1, active compounds read low 0.987 | locus YCL061C, strain MRC1 (second series), active compounds read low 0.998 | locus YCL061C, strain MRC1, active compounds read low 0.984 | locus YCL069W, strain vba3, active compounds read low 0.975 | locus YCR088W, strain abp1, active compounds read low 0.978 | locus YDL005C, strain med2, active compounds read low 0.965 | locus YDL035C, strain GPR1, active compounds read low 0.984 | locus YDL040C, strain nat1, active compounds read low 0.979 | locus YDL074C, strain BRE1, active compounds read low 0.941 | locus YDL101C, strain DUN1, active compounds read low 0.97 | locus YDL134C, strain PPH21, active compounds read low 1 | locus YDL185W, strain tfp1, active compounds read low 0.982 | locus YDL192W, strain arf1, active compounds read low 0.986 | locus YDR001C, strain nth1, active compounds read low 0.986 | locus YDR069C, strain doa4, active compounds read low 0.966 | locus YDR101C, strain arx1, active compounds read low 0.97 | locus YDR137W, strain rgp1, active compounds read low 0.94 | locus YDR150W, strain NUM1, active compounds read low 0.992 | locus YDR159W, strain sac3, active compounds read low 0.956 | locus YDR162C, strain NBP2, active compounds read low 0.991 | locus YDR195W, strain ref2 0.977 | locus YDR297W, strain sur2, active compounds read low 0.98 | locus YDR318W, strain mcm21, active compounds read low 0.998 | locus YDR334W, strain swr1, active compounds read low 0.964 | locus YDR335W, strain msn5, active compounds read low 0.984 | locus YDR363W, strain ESC2, active compounds read low 0.998 | locus YDR388W, active compounds read low 0.989 | locus YDR392W, strain spt3, active compounds read low 0.95 | locus YDR502C, strain sam2, active compounds read low 0.989 | locus YEL003W, strain gim4, active compounds read low 0.986 | locus YEL037C, strain rad23, active compounds read low 0.964 | locus YEL061C, strain CIN8 (second series), active compounds read low 0.975 | locus YEL061C, strain CIN8, active compounds read low 0.986 | locus YER002W, strain NOP16, active compounds read low 1 | locus YER015W, strain faa2, active compounds read low 0.978 | locus YER016W, strain bim1, active compounds read low 0.987 | locus YER110C, active compounds read low 0.984 | locus YER111C, strain swi4, active compounds read low 0.971 | locus YER155C, strain BEM2 (second series), active compounds read low 0.948 | locus YER155C, strain BEM2, active compounds read low 0.994 | locus YER167W, strain BCK2, active compounds read low 1 | locus YFR010W, strain ubp6, active compounds read low 0.975 | locus YGL078C, strain dbp3, active compounds read low 0.999 | locus YGL086W, strain mad1, active compounds read low 0.976 | locus YGL167C, strain pmr1, active compounds read low 0.976 | locus YGL173C, strain kem1, active compounds read low 0.973 | locus YGL227W, strain vid30, active compounds read low 0.985 | locus YGL240W, strain doc1, active compounds read low 0.98 | locus YGL248W, strain PDE1, active compounds read low 0.964 | locus YGL253W, strain hxk2, active compounds read low 0.999 | locus YGR078C, strain PAC10, active compounds read low 0.99 | locus YGR135W, strain pre9, active compounds read low 1.03 | locus YGR229C, strain SMI1, active compounds read low 1.01 | locus YGR252W, strain gcn5, active compounds read low 0.993 | locus YHR013C, strain ard1, active compounds read low 0.854 | locus YHR027C, strain rpn1, active compounds read low 0.978 | locus YHR030C, strain SLT2, active compounds read low 1 and 0.995 | locus YHR079C, strain IRE1 (second series), active compounds read low 0.998 | locus YHR079C, strain IRE1, active compounds read low 1 | locus YHR094C, strain hxt1, active compounds read low 0.99 | locus YHR129C, strain ARP1, active compounds read low 0.994 | locus YHR142W, strain chs7, active compounds read low 0.985 | locus YHR200W, strain rpn10, active compounds read low 0.997 | locus YIL066C, strain RNR3, active compounds read low 0.955 | locus YIL073C, strain SPO22, active compounds read low 1.13 | locus YIL125W, strain kgd1, active compounds read low 0.988 | locus YIR030C, strain dcg1, active compounds read low 0.987 | locus YJL092W, strain hpr5, active compounds read low 0.97 | locus YJL095W, strain BCK1 (second series), active compounds read low 0.987 | locus YJL095W, strain BCK1, active compounds read low 0.898 and 1 | locus YJL115W, strain asf1, active compounds read low 0.978 | locus YJL129C, strain trk1, active compounds read low 0.946 | locus YJL134W, strain LCB3, active compounds read low 0.992 | locus YJL154C, strain vps35, active compounds read low 0.975 | locus YJL164C, strain tpk1, active compounds read low 0.984 | locus YJL166W, strain qcr8, active compounds read low 0.969 | locus YJL168C, strain set2, active compounds read low 0.993 | locus YJL187C, strain SWE1 (second series), active compounds read low 0.932 | locus YJL187C, strain SWE1, active compounds read low 0.979 | locus YJR043C, strain POL32, active compounds read low 0.936
